For 40 compounds, Potency results are on record in PubChem BioAssay (NCATS).

Structures are written as SMILES. Results filed as inconclusive are left out. A call without a number means that no potency is given here. The source made the active and inactive calls. The call rests on the fitted dose curve.

The experiment deals with Atrial natriuretic peptide receptor 1 (Homo sapiens) (UniProt P16066). Description: Natriuretic polypeptide receptor (hNpr1) antagonism - Pilot CMLD screen (AID 1347052). The note with it: HEK293 hNpr1 GloSensor cGMP luminescence, ANP-stimulated; series mostly up to 9.22 µM. The method, then: In order to identify small molecular compounds that inhibit the hNpr1 receptor we developed a high-throughput assay to measure inhibition of the guanylate cyclase activity of the receptor. cGMP production was measured using a circular permutated Firefly luciferase (FLuc) enzyme functionally linked to the cGMP binding domain of human phosphodiesterase 5 (GloSensor technology pGS-40F, (Fan, F. et al. 2008). The cGMP-sensor was expressed in human embryonic kidney 293 (HEK-293) cells and FLuc activity was measured after stimulation with hNrp agonist peptide. hNrp agonists activates the receptor's associated guanylyl cyclase (GC) domain producing cGMP which then binds to the GloSensor resulting in FLuc activation, the enzymatic activity of which can be measured as bioluminescence with addition of luciferin substrate.
Atrial natriuretic peptide receptor 1 (Homo sapiens), sequence (P16066 whole entry, looked up, the tested form may be a part): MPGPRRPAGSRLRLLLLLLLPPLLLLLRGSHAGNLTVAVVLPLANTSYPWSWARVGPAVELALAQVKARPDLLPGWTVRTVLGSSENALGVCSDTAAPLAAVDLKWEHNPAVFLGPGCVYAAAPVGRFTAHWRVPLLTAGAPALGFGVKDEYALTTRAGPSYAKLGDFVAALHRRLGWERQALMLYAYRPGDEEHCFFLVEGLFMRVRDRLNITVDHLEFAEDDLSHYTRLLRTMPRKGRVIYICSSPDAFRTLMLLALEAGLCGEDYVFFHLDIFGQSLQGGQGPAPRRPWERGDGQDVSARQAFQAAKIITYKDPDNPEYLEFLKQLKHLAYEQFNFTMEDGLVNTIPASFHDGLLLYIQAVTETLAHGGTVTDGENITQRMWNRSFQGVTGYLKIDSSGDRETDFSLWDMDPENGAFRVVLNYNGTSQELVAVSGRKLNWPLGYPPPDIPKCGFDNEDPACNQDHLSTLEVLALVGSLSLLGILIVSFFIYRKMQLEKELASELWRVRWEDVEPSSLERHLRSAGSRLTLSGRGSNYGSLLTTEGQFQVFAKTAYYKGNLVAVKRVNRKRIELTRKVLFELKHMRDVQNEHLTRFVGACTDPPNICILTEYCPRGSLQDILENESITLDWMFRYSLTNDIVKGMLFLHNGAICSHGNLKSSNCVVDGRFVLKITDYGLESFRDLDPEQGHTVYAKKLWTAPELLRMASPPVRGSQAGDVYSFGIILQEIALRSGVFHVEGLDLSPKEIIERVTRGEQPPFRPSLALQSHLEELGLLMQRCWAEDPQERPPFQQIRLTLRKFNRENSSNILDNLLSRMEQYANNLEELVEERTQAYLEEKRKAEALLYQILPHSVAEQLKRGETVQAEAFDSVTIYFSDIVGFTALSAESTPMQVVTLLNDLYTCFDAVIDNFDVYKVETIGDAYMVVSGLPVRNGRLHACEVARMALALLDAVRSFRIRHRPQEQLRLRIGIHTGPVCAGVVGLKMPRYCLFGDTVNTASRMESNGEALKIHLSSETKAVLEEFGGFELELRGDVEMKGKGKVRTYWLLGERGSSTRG
This assay was initially piloted by testing with a small library of specialty compounds.
PROTOCOL TABLES (as described by Inglese J, Shamu CE and Guy RK. 2007)
SEQUENCE No. (e.g., 1, 2, 3, etc.); […] (e.g., Cells, Incubation, Reagent, etc.); VALUE and DESCRIPTION.
1. Cells. Seed 1500 HEK293 cGMP-sensor cells expressing hNpr1 per well in 4uL into Greiner 1536-well white/solid bottom high base, tissue culture-treated plates.
2. Incubation. Incubate plated cells at 37C in 5% CO2, 95% RH overnight.
3. Reagent. Add 1uL per well GloSensor reagent from Promega (2% final concentration) or CO2 independent media vehicle control to respective columns of Greiner 1536-well plates.
4. Incubation. Incubate plated cells at room temperature for 2 h, protect from light.
5. Compounds. Library compounds and A-71915 control added at 23 nL per well, transferred by Pin Tool.
6. Incubation. Incubate plated cells for 30 min. at room temperature, protect from light.
7. Detector. GloSensor baseline pre-read luminescence measured using CCD-based camera (Viewlux).
8. Compound. Add 1uL of hNppA peptide to 0.1 nM final concentration to stimulate hNpr1 or CO2 independent media as vehicle control.
9. Incubation. Incubate treated cells at room temperature for 20 min., protect from light.
10. Detector. GloSensor post-hNppA luminescence measured using CCD-based camera (Viewlux).
NOTES (numbers refer to Sequence numbers above)
1. HEK293 cells expressing hNpr1 and GIP/pGS-40F grown to 85-95% confluence (48-72 h) in T175 culture flasks (CO2 independent media supplemented with 10% FBS, 1% Pen/Strep antibiotics and 1 ug/mL puromycin). Trypsinize and harvest cells from T175 culture flasks and filter through 40 um cell strainer. Cells counted with Invitrogen Countess (30,000,000 - 50,000,000 cells/flask). Cells diluted to a final concentration of 375 cells/uL in CO2 independent media and a Millipore multidrop used to dispense 1500 cells per well (4uL/well) into 13 1536-well Greiner White/Solid bottom, high base tissue-culture treated (TC) plates and one Aurora 1536-well Black/Clear bottom, low base, TC plate (for visual inspection of cell health throughout the duration of the assay).
2. Cells incubated overnight at ambient temperature, 24 h. at 37C in 95% RH incubator protected from light, covered with metal lid with gas-exchange holes.
3. Prepare GloSensor Reagent (Promega): Reconstitute GloSensor luciferase substrate by adding 8.2mL Hepes buffer to 250mg substrate, mix well, protect from light and stored at -80C. Prepare a fresh 12% GloSensor solution in CO2 independent supplemented plating media (see above). Mix well and store at ambient temperature, protected from light. 1uL 12% GloSensor Luciferase Reagent added (2% final concentration) to respective columns of 13 x 1536-well Greiner plate with BioRaptr, 1uL CO2 independent plating media added to respective columns as vehicle control with BioRaptr.
4. Cells incubated for 2 h. at ambient temperature, protected from light with metal lid with gas-exchange holes.
5. A-71915 stock solution prepared (10 mM in DMSO). […]
Turning to `C=CCN1c2ccccc2[C@]23C[C@@H](C(=O)OC)N(C(=O)Nc4ccccc4F)C2=NC(C(=O)OC)=C(C(=O)OC)[C@H]13`, the Potency entry was “inactive”. The same measure for `CC(C)[C@@H](OCc1ccccc1)[C@H](C)C=NO[C@H](C)c1cn([C@H](CO)Cc2ccccc2)nn1`: “inactive”; for `CCCCC#C[C@@H]1C=C[C@H](Oc2ccc(C(=O)OC)cc2)[C@@H](COC(=O)OCC)O1`: “inactive”. With `COc1cccc([C@H]2Oc3ccc(OC)cc3C(=NO[C@H](C)c3cn([C@H](CO)Cc4ccccc4)nn3)[C@H]2O)c1`, the Potency result is “inactive”. The same measure for `COC(=O)CC=C[C@@H](C)[C@@H](C=NO[C@H](C)c1cn([C@H](CO)Cc2ccccc2)nn1)NS(=O)(=O)c1ccc(C)cc1`: “inactive”. Turning to `C=CC[C@@H]1C=C[C@H](ON=C[C@@H](C)[C@H](OCc2ccccc2)C(C)C)[C@H](CO)O1`, the Potency entry was “inactive”. The same measure for `O=c1oc2ccccc2c2c1[C@H]1O[C@](c3ccsc3)(Cc3c1ccc1ccccc31)O2`: “inactive”; for `CCOC(=O)OC[C@H]1O[C@H](C#Cc2ccc(C(C)(C)C)cc2)C=C[C@H]1OC(=O)OCC`: “inactive”; for `COC(=O)CC=C1c2ccccc2[C@@H](O)[C@@H]1C`: “inactive”. In the case of `COC(=O)CCCC1=CC2=CC(=O)C(C)(OC(=O)c3cccs3)C(=O)C2=CN1CCN1CCOCC1` (stereo not given), the Potency entry is “inactive”. As for `CC12C=C(C=CC=Cc3ccco3)C(C)(C1)C(C=Cc1ccco1)CC2=O` (stereo not given), the Potency entry is “inactive”. The same measure for `C[C@H]1COC(=O)[C@H](Cc2ccccc2)NC(=O)[C@@H](C)COC(=O)[C@H](Cc2ccccc2)NC1=O`: “inactive”. With `COc1ccc(O[C@H]2C=C[C@@H](c3ccccc3)O[C@H]2CON=C2c3cc(OC)ccc3O[C@H](c3cccc(OC)c3)[C@H]2O)cc1`, the Potency entry is “inactive”. Regarding `COc1cc2c(c(OC)c1OC)C1(c3ccccc3)CCCCCC1[C@@H]2NC(=O)C(F)(F)F` (stereo not given in full), the Potency result is “inactive”. Regarding `COC(=O)CCC(=O)OC1(C)C(=O)C=C2C=C(C3CC3)N(Cc3ccco3)C=C2C1=O` (stereo not given), the Potency result is “inactive”. `COC1=C[C@H](C(=O)NC2CCN(Cc3ccccc3)CC2)[C@H](C)[C@@H](c2ccccc2)CC1=O`: the Potency result was “inactive”. Under `COC(=O)N1C(C)=Cc2ccccc2C1CC(C)=CC(C)=O` (stereo not given) stands “inactive”; under `C=C(C)CCN1C(=O)NC(c2cccc(C(F)(F)F)c2)C(C(=O)OC)=C1C` (stereo not given), “inactive”. Consider `CCC(=O)N1C2=C(c3ccccc3[C@@H]1CC(=O)Nc1ccc3ccccc3c1)[C@H]1C(=O)N(c3ccccc3)C(=O)[C@@H]1[C@H](C)C2`, for which the Potency result was “inactive”.

Consider `C=CCN1C(=O)[C@@]2(CC(C)=C[C@@H](COc3ccccc3)O2)c2ccccc21`, for which the Potency entry was “inactive”. Regarding `O=C(NC(CC1=CCCCC1)c1ccccc1)C(F)(F)F` (stereo not given), the Potency result was “inactive”. Under `COC(=O)C1=C(C(=O)OC)[C@@H]2N(C)c3ccccc3[C@@]23C[C@@H](C(=O)OC)N(C(=O)c2ccco2)C3=N1` stands “inactive”; under `COC(=O)CC=C[C@@H](C)[C@@H](C=NOC[C@@H](O)[C@H]1O[C@@H]2OC(C)(C)O[C@H]2[C@@H]1O)OC`, “inactive”; under `CCOC(=O)C1=CN(CCC=C(C)C)C(=O)N(C(C)=O)C1c1ccccc1` (stereo not given), “inactive”. As for `COc1cccc(CO[C@H]2C=C[C@@H](c3ccccc3)O[C@H]2CN=[N+]=[N-])c1`, the Potency result was “inactive”. As for `O=C(NN=C1C[C@@H](O)[C@H](O)[C@H]2[C@@H]3C(=O)N(c4cccc(Oc5ccccc5)c4)C(=O)[C@@H]3CC[C@H]12)OCc1ccccc1`, the Potency entry was “inactive”. Regarding `O=C1C=C(c2ccccc2)CCC1`, the Potency entry was “inactive”. The same measure for `CCCCc1cc2c(cn1)C(=O)C(C)(OC(C)=O)C(=O)C2` (stereo not given): “inactive”; for `CCN(CC)CCCN=C1NC(c2cccc(C(F)(F)F)c2)C(C(=O)OC)=C(C)N1CC` (stereo not given): “inactive”.

Turning to `CC[C@@H](c1ccccc1)n1c(=O)n2n(c1=O)[C@H]1[C@H](O)[C@@H]3O[C@H]3C(=NOCc3ccccc3)[C@H]1CC2`, the Potency entry is “inactive”.

With `N#Cc1ccc2c(c1)C[C@]1(c3ccsc3)OC3=C(C(=O)OC4(CCCCC4)C3)[C@H]2O1`, the Potency result is “inactive”. Under `Cc1ccc([S+](=O)([O-])N(c2ccccc2)[S+](=O)([O-])C(F)(F)F)cc1` stands “inactive”.

In the case of `C=CCN(C)C1=NC(c2ccccc2)C(C(=O)OC)=C(C)N1CCOC` (stereo not given), the Potency result is “inactive”. Turning to `C=CC1=C2C=C(C3CC3)N(C3CCCCC3)C=C2C(=O)C(C)(OC(=O)c2ccco2)C1=O` (stereo not given), the Potency entry is “inactive”.

Take `COC(=O)C1=C(C)N(CC2CC2)C(=O)NC1CCc1ccccc1` (stereo not given): the Potency entry was “inactive”. In the case of `CCCCc1nc2c(c3c1C[C@H](C)OC3)CN(S(=O)(=O)CCCC)CC2`, the Potency result is “inactive”.

In the case of `COC(=O)C1=C(C)N(CC2CC2)C(=O)NC1c1ccccc1` (stereo not given), the Potency result was “inactive”. `Cc1ccc(C(=O)OC[C@H]2O[C@H](Cl)C[C@H]2OC(=O)c2ccc(C)cc2)cc1`: the Potency entry is “inactive”. Regarding `CCCCc1nc2c(c3c1C[C@H](C)OC3)CN(S(=O)(=O)c1ccc(C)cc1)CC2`, the Potency result is “inactive”. For `O=C1N(Cc2ccc(F)cc2)c2ccccc2[C@@]12O[C@H](COc1ccccc1)CC1CCCC12` (stereo not given in full), the Potency entry was “inactive”.
